These results are taken from PubChem BioAssay AID2544 (Sanford-Burnham Center for Chemical Genomics, 2010).

The whole screen tested about 330,000 compounds, of which about 390 (0.12%) were called active. What follows is part of a selection rich in actives, with near analogues and random picks from the rest. A number with no mark means an inactive call.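 How the source made its calls: active means inhibition reaching a set limit with compound at 10 µM in the primary screen (cut at about 35% in these data); inactive means the rest.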

In the test the target is Intestinal-type alkaline phosphatase (Homo sapiens) (UniProt P09923). Put plainly: human IAP inhibitors, primary screen, biochemical, luminescence, uHTS (AID 2544).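 Further: plate controls were DMSO wells with enzyme for no effect and no-enzyme buffer wells for full effect.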 As to conditions: purified IAP, CDP-Star luminescence, 30 min; at 10 µM; stronger effect = higher value.
Sequence of Intestinal-type alkaline phosphatase (Homo sapiens) (P09923 whole entry, looked up): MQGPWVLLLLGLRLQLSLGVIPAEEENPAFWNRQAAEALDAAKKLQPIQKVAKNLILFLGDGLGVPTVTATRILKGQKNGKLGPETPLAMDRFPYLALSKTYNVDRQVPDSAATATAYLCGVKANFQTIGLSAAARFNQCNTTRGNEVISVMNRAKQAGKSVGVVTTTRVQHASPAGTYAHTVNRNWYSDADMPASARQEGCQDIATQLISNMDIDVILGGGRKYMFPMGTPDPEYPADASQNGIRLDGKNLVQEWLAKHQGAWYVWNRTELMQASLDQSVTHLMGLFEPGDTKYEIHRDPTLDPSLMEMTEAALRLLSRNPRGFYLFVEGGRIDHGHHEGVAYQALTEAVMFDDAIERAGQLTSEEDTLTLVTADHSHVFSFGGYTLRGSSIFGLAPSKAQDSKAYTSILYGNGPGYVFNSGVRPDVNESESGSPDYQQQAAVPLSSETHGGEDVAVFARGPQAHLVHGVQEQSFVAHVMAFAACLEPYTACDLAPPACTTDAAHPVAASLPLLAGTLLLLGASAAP
As for `COc1ccccc1N=Nc1c(O)[nH]c(=S)[nH]c1=O`, the inhibition was 37.5% (active).
To `O=C1N=c2ccccc2=C/C1=C\c1c(O)[nH]c(=S)[nH]c1=O` belongs -13%; to `Cc1ccc2c(c1)=C/C(=C\c1c(O)[nH]c(=O)[nH]c1=O)C(=O)N=2`, -9.3%.
For the compound `CCOCCc1c(O)[nH]c(=S)[nH]c1=O`, the inhibition was 7.2%.
To `CN(c1ccccc1)c1ccc([N+](=O)[O-])c2nonc12` belongs 45.8% (active); to `CCN(CC)c1ccc([N+](=O)[O-])c2cccnc12`, 26.2%.
Consider `COc1ccc(NC(=O)c2cn(CCC#N)nc2-c2ccc([N+](=O)[O-])cc2)cc1`, for which the inhibition is 1.2%.
To `COc1ccc(-n2c(O)c(C(C)=Nc3ccc4c(c3)CCC4)c(=O)[nH]c2=O)cc1` belongs -16.1%; to `O=C(OCCN1CCOCC1)C1(c2ccccc2)CCCC1`, -11.7%; to `Cc1ccc2c(c1)C1CN(C)CCC1N2C(=O)Cn1nnc(-c2ccccc2F)n1` (stereo not given), -5.5%.

For orientation: inhibition means the change of the read-out against control, counted positive when it falls.
